Test results from PubChem BioAssay (NCI).
Where “and” joins values, the source holds several entries; their conditions need not be identical. Identical values can stand only once. This is part of a sample that, as a whole, favours compounds with a hit. Of some 83,000 tested, about 20% had one in any assay.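 Plates (96-well) were seeded with cells, treated with compound at one concentration, and incubated for 48 hours before percent growth was determined.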 Unmarked numbers belong to inactive results. Calls of active or inactive are those of the source. Rule for the calls: active = growth percent below 10; inactive = the rest.

How the values were obtained:
Assay in all cases: NCI-60 one-dose screen, 48 h (100 = growth as untreated, 0 = no growth, -100 = all killed)
Conditions in all cases: 10 µM unless noted
[1] = tested on: HCT-15 colon
[2] = tested on: HT29 colon
[3] = tested on: SNB-75 CNS
[4] = tested on: SNB-19 CNS
[5] = tested on: U251 CNS
[6] = tested on: PC-3 prostate
[7] = tested on: SK-MEL-5 melanoma
[8] = tested on: UACC-62 melanoma
[9] = tested on: LOX IMVI melanoma
[10] = tested on: SK-MEL-28 melanoma

Row | Structure (SMILES) | growth [1] | growth [2] | growth [3] | growth [4] | growth [5] | growth [6] | growth [7] | growth [8] | growth [9] | growth [10]
1 | CCN(CC)S(=O)(=O)c1ccc(-c2nc(C(Cl)Cl)nc3cc(-c4ccc(F)cc4)nn23)cc1 | 23.3% | 4.77% (active) | 56.5% | 40.2% | 17.7% | 18.6% | 83.3% | 54.2% | 32% | 27.9%
2 | CCCCCCCCCCCC(=O)NC(C)(C)C(=O)N1CCCC1C(=O)NC(C)(C)C(=O)NC(C)(C)C(=O)N1CCCC1C(=O)NC(C)(C)C(=O)NC(C)(C)C(=O)N1CCCC1C(=O)NC(C)C(=O)NCCC(=O)NC(C)C(=O)NC(C)(C)C(=O)NC(C)(C)C(=O)NC(C)(C)C(=O)NCCC(=O)NC(C)(C)C(=O)NC(C)(C)C(=O)NC(C)(C)C(=O)NC(C)C(=O)NCCC(=O)O (stereo not given) | -96.5% (active) | -86.6% (active) | -89.7% (active) | -97.4% (active) | -94.7% (active) | -93% (active) | -98.5% (active) | -90.9% (active) | -92.4% (active) | -93.8% (active)
3 | CCN(CC)CCOc1ccc(C(=C(C)c2ccc(OC)cc2)c2ccc(OCCN(CC)CC)cc2)cc1 | -27.1% (active) | -28.1% (active) | 30.5% | 11.9% | -44.5% (active) | 17% | -94.1% (active) | -81.6% (active) | -77.9% (active) | -83.7% (active)
4 | N#Cc1c(-c2ccc(Br)cc2)cc(-c2c[nH]c3ccccc23)nc1N | 16.8% | 27.4% | 37.9% | 66.1% | 52.6% | 55.2% | 58.9% | 64.9% | 28.7% | 59.3%
5 | C/C(=N\NC(=O)Nc1ccccc1)c1nnn(-c2ccc([N+](=O)[O-])cc2)c1C | 105% | 116% | 100% | 100% | 102% | 99.7% | 99.6% | 99.6% | 102% | 106%
6 | Cc1ncn(-c2ccc(/C=N/Nc3ccnc4cc(Cl)ccc34)cc2)c1C | -59.4% (active) | -77.5% (active) | -24.2% (active) | 42.3% | -81.7% (active) | -21.3% (active) | -19.7% (active) | -74.4% (active) | -88.9% (active) | -79.3% (active)
7 | COc1ccc(NC(=O)CCCCCCNC(=O)C(O)(O)C(F)(F)F)cc1 | 67.7% | 23.1% | 60.2% | 66.8% | 39.7% | 52.7% | 17% | 17.4% | 35.2% | 40%
8 | O=C1/C(=C/c2cc(F)cc(F)c2)Cc2cc3c(cc21)OCO3 | 27.2% | 22.1% | 6.56% (active) | 49.7% | 43.4% | 25.3% | 23.6% | 24.3% | 38.5% | 57.8%
9 | Cc1ccc([C@H]2c3[nH]c4ccccc4c3C[C@H]3C(=O)N(CCCCCCC(=O)NO)CC(=O)N23)s1 | 93.6% | 56% | 35.8% | 62.7% | 65% | 61.9% | 40.5% | 33.3% | -93.2% (active) | 48.3%
10 | CCN(CC)S(=O)(=O)c1ccc(-c2nc(C(Cl)Cl)nc3cc(C)nn23)cc1 | 1.86% (active) | 5.07% (active) | 46.7% | 46.2% | 8.28% (active) | 31.1% | 78.3% | 49.9% | 35.6% | 23.3%
11 | CN1CCN(c2ccc(Nc3nc(NCCCNS(=O)(=O)c4ccccc4)c4sccc4n3)cc2)CC1 | 27.2% | -26.7% (active) | 89.3% | 56.6% | 13.2% | 68.9% | 24.9% | 13.2% | -22.2% (active) | -24.3% (active)
12 | COc1cc(-c2nc(-c3ccccc3)[nH]c2-c2ccnc(NCCCNS(=O)(=O)c3ccc(C(F)(F)F)cc3)n2)ccc1Cl | 14.3% and 22.5% | 43.9% and 17.9% | 58.6% and 67.5% | 57.1% and 54.1% | 40.7% and 39.8% | 15.4% and 20.3% | 22.4% and 52.3% | 56% and 44.9% | 18.1% and 47.6% | 63.1% and 44.4%
13 | COc1ccc2c(c1)c(-c1nc(N)nnc1-c1c[nH]c3ccccc13)cn2C | 22.9% | 14.5% | -11.9% (active) | 31.5% | 24.6% | 43.4% | 26% | 26.1% | 33.1% | 54.5%
